What is called inhibition is the drop in the measured response relative to a control, in per cent.

SMILES strings stand for the structures. Hit rate of the full screen: of about 1,300 compounds, fewer than 10 were called active. A selection follows. Unmarked numbers belong to inactive results. The rule behind the calls is not given here.

In this assay the target is N-formyl peptide receptor 2 (Homo sapiens) (UniProt P25090). Nature of the assay: FPRL1 fluorescent ligand binding inhibitors, primary screen, selectivity assay for FPR ligand SAR project, cell-based, flow cytometry, HTS counterscreen (AID 725). The note with it: FPRL1-expressing cells, active compounds read high, concentration not given here. (In general: In flow cytometry, cells or beads pass a laser one at a time.)
Sequence of N-formyl peptide receptor 2 (Homo sapiens) (P25090 whole entry, looked up): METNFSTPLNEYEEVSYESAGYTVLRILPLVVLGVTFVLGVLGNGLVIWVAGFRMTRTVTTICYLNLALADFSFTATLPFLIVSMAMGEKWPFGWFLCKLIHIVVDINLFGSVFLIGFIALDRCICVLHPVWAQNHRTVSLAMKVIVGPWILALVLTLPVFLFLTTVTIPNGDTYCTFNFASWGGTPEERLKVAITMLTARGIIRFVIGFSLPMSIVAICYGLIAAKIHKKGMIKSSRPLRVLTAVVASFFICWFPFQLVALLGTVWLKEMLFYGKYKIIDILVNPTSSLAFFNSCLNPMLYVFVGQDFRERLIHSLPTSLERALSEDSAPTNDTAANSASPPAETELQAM
With `CCOC(=O)c1c(NC(=O)c2ccccc2Cl)sc2c1CCC2`, the inhibition was 0%. For `Cc1ccc(C2CC(c3ccccc3)n3ncnc3N2C(=O)c2ccccc2)cc1` (stereo not given), the inhibition is -21.4%.

Consider `CCc1nn(Cc2ccccc2F)c(=O)c2cc3cc(C)ccc3n12`, for which the inhibition was -0.2%. In the case of `Cc1ccc(/C(O)=C2\C(=O)C(=O)N(CCN3CCOCC3)C2c2cccs2)cc1` (stereo not given), the inhibition is -5.9%. With `O=C1c2cccc3cccc(c23)N1S(=O)(=O)c1ccccc1` the figure was -5%. With `COC(=O)c1c(NC(=O)c2ccc(F)cc2)sc(C)c1C` the figure was -4.9%; with `COc1ccc(C2C(C(=O)N3CCCC(C)C3)c3ccccc3C(=O)N2C)cc1` (stereo not given), 2.3%.

With `COc1ccccc1C(=O)NC(C)c1nc2ccccc2n1Cc1ccccc1C` (stereo not given), the inhibition was -0.5%. With `CCOC(=O)c1sc(N2C(=O)C(=O)/C(=C(/O)c3ccccc3)C2c2ccc(O)c(OC)c2)nc1C` (stereo not given) the figure was 0.2%; with `COc1cc(C)nc(N(CCC(C)C)S(=O)(=O)c2ccc(C)cc2)n1`, -7.7%.

For `CCCN(C(=O)[C@H]1[C@@H]2C[C@@H]3[C@H]1C(=O)O[C@@H]3C2)c1ccccc1OCC`, the inhibition was 9.1%.

With `COc1ccc(CN2CCc3c(c(=O)n4ncc(C(=O)O)c4n3C)C2)cc1`, the inhibition is -3.9%. To `Cc1ccc(N2C(=O)CSC2c2ccccc2F)cc1C` (stereo not given) belongs -4.3%. To `COc1ccc(Br)cc1CNC(=O)Cn1c(=O)oc2ccccc21` belongs -20.3%; to `COC(=O)c1c(NC(=O)c2cncc(Br)c2)sc2c1CCCC2`, -1.3%; to `Cc1nnc(N2C(=O)C(O)=C(C(=O)c3ccco3)C2c2ccc(Cl)cc2)s1` (stereo not given), 0.1%. To `O=C1C(=O)N(CCN2CCOCC2)C(c2ccco2)/C1=C(\O)c1ccc(F)cc1` (stereo not given) belongs 5.5%; to `Cc1ccc(C(=O)O)cc1NC(=O)C1C2CCC(C2)C1C(=O)O` (stereo not given), 3.8%.

In the case of `Cc1nnc(N2C(=O)C(O)=C(C(=O)c3cccs3)C2c2ccccc2)s1` (stereo not given), the inhibition is 1.7%.

Consider `COc1cccc(OC)c1C(=O)Oc1ccc2c(=O)c(Oc3ccc4ccccc4c3)c(C(F)(F)F)oc2c1`, for which the inhibition is 4.4%. With `COc1ccccc1NC(=O)CSc1nncn2c1cc1occc12` the figure was 34.6% (active); with `Cc1cc(C)nc(/N=C(/NC(=O)c2ccccc2)Nc2cccc(Cl)c2)n1`, -4.7%. To `Cc1cc(C)cc(N2C(=O)N(c3ccccc3Cl)C3CS(=O)(=O)CC32)c1` (stereo not given) belongs 2.6%; to `CCOC(=O)c1c(NC(=O)c2ccc(Br)cc2)sc(C)c1C`, 9.7%. To `CCOC(=O)Cc1c(C)nc2c(C#N)c(C)[nH]n2c1=O` belongs 5.1%.
